Assay outcomes as filed in PubChem BioAssay.
An excerpt weighted towards active compounds, which were near 7.1% of everything screened.
ATXN2 expr inh: inhibitors of ATXN2 expression; hit rate 0.72% among 360,000; HEK-293 ATXN2-luciferase reporter, luminescence, 24 h; Potency, µM (doses to about 57 µM), for inactives: at the top dose activity change, negative = inhibition, most hits filed as inhibitors; also: potency is read from the fitted curve at half-maximal effect; % is scaled to controls: 0 for no effect and ±100 for the full control effect; nearly all actives have a fitted effect of over 55% in size
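ATXN2-luciferase reporter cells (luciferase flanked by upstream and downstream ATXN2 gene portions) were treated 24 h at 37 °C with compounds at up to 57 uM. SteadyGlo luminescence gave expression; GF-AFC fluorescence gave viability.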
PINK1 expr mod: changes PINK1 expression | AID 624263 | Potency, µM (highest dose often 76.6 µM), inactives show top-dose activation (PINK1 increase), hits mostly activators | hit rate 0.2% among 410,000 | PINK1 immunofluorescence, high-content cytometry, 24 h; active = well fitted activation curve with a large enough effect; inconclusive = small, poorly fitted or top-dose-only effect; cell line not stated here; also: potency is read from the fitted curve at half-maximal effect; % of control where 0% means no effect; nearly all actives have a fitted effect of over 65% in size
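Readout is PINK1 immunofluorescence, quantified alongside mitochondrial, cell and nuclear markers by laser-scanning microplate cytometry. Cells from a stable line were exposed to compound titrations (5 concentrations) for 24 hours, with CCCP controls.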
MCF10A rereplic: DNA re-replication induction in MCF 10a cells; AID 624296; Potency, µM (series often up to 46.1 µM), for the others: at the highest dose activity, positive = re-replication, usual class: activators; hit rate 2.9% among 350,000; MCF 10A DNA re-replication, Hoechst nuclear intensity, 48 h; also: potency is read from the fitted curve at half-maximal effect; % of control where 0% means no effect; nearly all actives have a fitted effect of over 50% in size
IL1B secr inh: inhibitors of inflammasome signaling (IL-1 beta secretion). hit rate 4.7% among 360,000. THP-1 LPS/ATP IL-1B secretion, AlphaLISA, 16 h; hits give low values. activity change, % at 57.5 µM; in the data active = activity change below about -50%; inconclusive = mostly about -30% to -49%; also: % is scaled to controls: 0 for no effect and ±100 for the full control effect
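THP-1 cells pretreated 1 hr with compounds (up to 57.5 uM final), then stimulated with LPS (250 ng/mL final) plus ATP (1.25 mM final); secreted IL-1B measured by AlphaLISA after 16 hr, decreased signal indicating inhibition.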
ATXN viability: reduces viability in counter-screen for ATXN expression inhibitors; S2 cells (HEK-293 line with an ATXN2-luciferase reporter) viability, CellTiter-Fluor protease fluorescence, 24 h; Potency, µM (top dose mostly 56.7 µM), actives largely listed as cytotoxic; hit rate 0.49% among 400,000; AID 651635; also: potency is read from the fitted curve at half-maximal effect; nearly all actives have a fitted effect of over 40% in size
SW480 rerep: inducers of DNA re-replication in SW480 colon cancer cells | Potency, µM (doses to about 46.1 µM), without a hit: at the top dose re-replication activation, usual class: activators | hit rate 1.8% among 340,000 | SW480 DNA re-replication, Hoechst DNA content imaging, 48 h; also: potency is read from the fitted curve at half-maximal effect; % of control where 0% means no effect; nearly all actives have a fitted effect of over 55% in size
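Compounds, transferred as 23 nL by pin tool, were incubated with cells for 48 hr; DNA content per nucleus was then quantified by Hoechst staining and fluorescence plate imaging.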
Numbers without * were called inactive; [ ] = remark or other dose. Unless noted, calls follow the shape of the dose curve; as a rule, active = well fitted curve in the direction sought with a large enough effect; inconclusive = small, poorly fitted or top-dose-only effect, or another doubt; inactive = no such curve, though single readings can be large; an effect the other way counts as inactive or inconclusive.

What do the screens show for `O=C(NCCCN1CCCC1=O)c1cc(S(=O)(=O)N2CCOCC2)c(Cl)cc1Cl`?
ATXN2 expr inh: 2%; PINK1 expr mod: 2%; MCF10A rereplic: -1%; IL1B secr inh: 5; ATXN viability: inactive; SW480 rerep: 4.6µM*

What do the screens show for `CC(=O)Nc1cc(C(=O)N2CC3(C)CC2CC(C)(C)C3)cc2ncn(CCc3ccccn3)c12` (configuration not stated)?
PINK1 expr mod: 0%; ATXN viability: inactive

What do the screens show for `O=C(Nc1ccc(Cl)c(Cl)c1)Nc1cc(S(=O)(=O)N2CCOCC2)ccc1N1CCCC1`?
ATXN2 expr inh: inconclusive; PINK1 expr mod: 20%; MCF10A rereplic: -1%; IL1B secr inh: -60*; ATXN viability: inactive; SW480 rerep: 2%

How did Cc1cccc(OCc2nnc(SCC(=O)N(C(C)C)C(C)C)n2Cc2ccco2)c1C do in these assays?
ATXN2 expr inh: -10%; PINK1 expr mod: 2%[38.3 µM]; MCF10A rereplic: inconclusive; IL1B secr inh: 0; ATXN viability: inactive; SW480 rerep: 21µM*

Results for CCCOc1ccc(C2C(=O)N(C3CCCCC3)CC(=O)N2CCc2ccccc2)cc1OC (configuration not stated) ?
ATXN2 expr inh: 8%; PINK1 expr mod: 1%; ATXN viability: inactive

Results for O=C(CSc1nnc(CNc2ccccc2)o1)c1ccc2c(c1)OCCO2 ?
ATXN2 expr inh: 46%; PINK1 expr mod: -1%[38.3 µM]; MCF10A rereplic: -4%; IL1B secr inh: -68*; ATXN viability: inactive; SW480 rerep: 3%

What do the screens show for `CC(C)CN1CCc2nc(N3CCN(C)CC3)ncc2C1`?
ATXN2 expr inh: 13%; PINK1 expr mod: 2%; ATXN viability: inactive

How did COc1cccc(CN(C(=O)/C=C/c2ccc(Cl)cc2)C2CCS(=O)(=O)C2)c1 (configuration not stated) do in these assays?
ATXN2 expr inh: -33%; PINK1 expr mod: 0%; MCF10A rereplic: -38%; IL1B secr inh: -58*; ATXN viability: inconclusive; SW480 rerep: 13%

What do the screens show for `COc1cccc(N2CC(NC(=O)CCCc3ccccc3)CC2=O)c1` (configuration not stated)?
PINK1 expr mod: 1%

Results for CCOc1ccc2[nH]c3c(N4CCN(c5ccccn5)CC4)ncnc3c2c1 ?
ATXN2 expr inh: inconclusive; PINK1 expr mod: 5%[38.3 µM]; MCF10A rereplic: 12%; IL1B secr inh: -77*; ATXN viability: inactive; SW480 rerep: inconclusive

What do the screens show for `NC(=O)CCC1NC(=O)C(Cc2ccccc2)NC(=O)C(Cc2ccc(O)cc2)NC(=O)CCSSCC(C(=O)N2CCCC2C(=O)NC(CCCN=C(N)N)C(=O)NCC(N)=O)NC(=O)C(CC(N)=O)NC1=O` (configuration not stated)?
MCF10A rereplic: 4%; SW480 rerep: inconclusive

How did COC(=O)c1cc2occc2n1CC(=O)Nc1ccc(N(C)C)cc1 do in these assays?
ATXN2 expr inh: 6%; PINK1 expr mod: -1%; ATXN viability: inactive

What do the screens show for `O=C(NCc1ccccc1Cl)NCc1noc2ccccc12`?
ATXN2 expr inh: 41%; PINK1 expr mod: -1%; ATXN viability: inactive

How did NNC(=O)c1cc2sccc2s1 do in these assays?
ATXN2 expr inh: -20%; PINK1 expr mod: 3%; MCF10A rereplic: 3.7µM*; IL1B secr inh: 26; ATXN viability: inconclusive; SW480 rerep: 13µM*

Results for O=C(CSc1n[nH]c(-c2ccccc2Cl)n1)N1CCN(c2ccccc2)CC1 ?
PINK1 expr mod: 0%

What do the screens show for `CC(C)(C)OC(=O)N[C@@H](Cc1ccccc1)c1nnc(SCC(N)=O)o1`?
PINK1 expr mod: -1%; MCF10A rereplic: 0%; IL1B secr inh: 9; ATXN viability: inactive; SW480 rerep: 0%

Results for COc1cccc(C(=O)N(Cc2ccco2)c2ccccn2)c1 ?
ATXN2 expr inh: 7%; PINK1 expr mod: 1%; ATXN viability: inactive

What do the screens show for `N#Cc1c2c(c(Nc3ccc(F)cc3)n3c1nc1ccccc13)CCCC2`?
ATXN2 expr inh: -27%; PINK1 expr mod: 12%; MCF10A rereplic: inconclusive; IL1B secr inh: 11; ATXN viability: inactive; SW480 rerep: 7%

What do the screens show for `Cc1ccc(-c2cc(C(=O)N/N=C/c3ccccc3)n[nH]2)o1`?
ATXN2 expr inh: 7%; PINK1 expr mod: 5%; MCF10A rereplic: -25%; IL1B secr inh: -14; ATXN viability: inactive; SW480 rerep: 12%

What do the screens show for `CCOC(=O)c1c(Nc2cc(C)cc(C)c2)nnc(-c2ccccc2)c1-c1ccccc1`?
ATXN2 expr inh: -15%; PINK1 expr mod: -1%; ATXN viability: inactive
